Mtb hypoxia rep – Mtb hypoxia fluorescent reporter inhibition; 300,000 tested, 0.1% active; fluorescence inhibition, % (no concentration beside the values); AID 1159583; M. tuberculosis hypoxia-regulated fluorescent reporter, fluorescence; in the data active = fluorescence inhibition mostly above about 23%, no sharp cut-off; inactive = mostly below about 17%
FadD28 FP inh – M. tuberculosis FadD28 bisubstrate binding inhibition | FadD28 bisubstrate probe binding, fluorescence polarization | inhibition, % at 12.5 µM | 360,000 tested, 0.22% active; in the data active = inhibition above about 8.5%, passing the limit was not always enough
Mtb BioA inh – BioA (M. tuberculosis) enzyme inhibition; 360,000 tested, 0.096% active; purified M. tuberculosis BioA enzyme, plate reader; inhibition, % at 9.99 µM; in the data active = inhibition above about 40%
Mtb FBA inh – inhibits M. tuberculosis FBA enzyme. P9WQA3. purified M. tuberculosis FBA, fluorescence read-out. inhibition, % at 1 µM. 360,000 tested, 2.3% active. AID 588726;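 also: 0% = vehicle and 100% = reference inhibitor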
Target sequence (P9WQA3 whole entry, looked up): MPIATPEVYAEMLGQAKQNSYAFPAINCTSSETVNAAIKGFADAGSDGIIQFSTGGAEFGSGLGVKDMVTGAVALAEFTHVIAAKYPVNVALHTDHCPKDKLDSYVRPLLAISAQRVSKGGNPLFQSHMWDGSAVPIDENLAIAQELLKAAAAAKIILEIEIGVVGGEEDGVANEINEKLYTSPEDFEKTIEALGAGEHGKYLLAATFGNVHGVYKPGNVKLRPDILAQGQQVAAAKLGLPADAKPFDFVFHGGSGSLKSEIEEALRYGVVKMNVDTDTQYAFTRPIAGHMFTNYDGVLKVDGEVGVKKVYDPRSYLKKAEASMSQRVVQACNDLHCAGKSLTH
GDH-TPI counter-1 – counter-screen for M. tuberculosis FBA inhibitors: GDH-TPI coupled enzymes; GDH-TPI coupled enzyme counterscreen, NADH absorbance; inhibition, % at 4.8 µM; 360,000 tested, 1.2% active; AID 588335; in the data active = inhibition above about 30%;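 also: 0% = DMSO wells and 100% = wells lacking the enzyme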
Mtb FBA confirm – Mtb FBA inhibition, confirmed | inhibition, % at 1 µM | shares compounds with Mtb FBA inh | 5,600 tested, 78% active | purified M. tuberculosis FBA, fluorescence read-out;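 also: 0% = vehicle wells and 100% = reference inhibitor wells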
GDH-TPI counter-2 – inhibits GDH-TPI coupling enzymes, flagging Mtb FBA hits; 5,600 tested, 81% active; shares compounds with Mtb FBA inh; AID 652141; inhibition, % at 1 µM; GDH-TPI coupled enzyme counterscreen, fluorescence; in the data active = inhibition above about 10%
GDH-TPI DR – counter-screen for M. tuberculosis FBA inhibitors: GDH-TPI dose response; shares compounds with Mtb FBA inh; GDH-TPI coupled enzyme assay, fluorescence, artifact counterscreen; IC50, µM; 170 tested, 79% active; AID 652145; call rule not given here
* hit, by the source's call; . = not tested or not shown; + = active, no number. Shown are actives, neighbours in structure and some others; about 2.9% of the full set was active somewhere. Rule as the data show it, unless noted: active = inhibition above about 27%; inactive = the rest.

SMILES | Mtb hypoxia rep | FadD28 FP inh | Mtb BioA inh | Mtb FBA inh | GDH-TPI counter-1 | Mtb FBA confirm | GDH-TPI counter-2 | others
C[C@H](CO)N1C[C@H](C)[C@@H](CN(C)S(=O)(=O)c2cn(C)cn2)OCCCC[C@H](C)Oc2ccc(NS(=O)(=O)c3cn(C)cn3)cc2C1=O | . | . | -1.4 | . | . | . | .
N=c1c(S(=O)(=O)c2ccccc2)cc2c(=O)n3ccccc3nc2n1CCCN1CCOCC1 | -4.9 | -3.5 | 0.0 | 51.9* | 9.6 | 48.1* | 38.2*
COc1cccc(NC(=O)N(C)C[C@@H]2OCc3cnnn3CCCC(=O)N([C@H](C)CO)C[C@H]2C)c1 | . | . | 0.1 | . | . | . | .
CC1(C)CC(=O)C=C(c2ccc(I)cc2)C1 | 14.8 | -3.5 | 3.0 | -1.5 | 0.5 | . | .
Cn1c(=O)c2cc(NC(=O)CCc3ccc(O)cc3)ccc2n1Cc1cccc(C(F)(F)F)c1 | . | 0.6 | -0.7 | 101.1* | 7.1 | 6.7 | -7.3
CCOc1ccc2nc(NCCCNS(=O)(=O)c3ccc(F)cc3)c(C#N)cc2c1 | -8.6 | -2.4 | . | 39.9* | 7.8 | 0.0 | -3.1
CCCN(C)C[C@@H]1OCCCC[C@@H](C)Oc2ccc(NS(=O)(=O)c3ccccc3)cc2C(=O)N([C@@H](C)CO)C[C@@H]1C | . | . | -4.2 | . | . | . | .
COc1cccc(OC)c1C(O)=C(C#N)c1nc2ccccc2[nH]1 | 11.9 | . | . | . | . | . | .
Cc1ccc(C(=O)N/C(=C\c2cccnc2)c2nc3ccccc3[nH]2)cc1 | 1.7 | -0.4 | . | 2.4 | 28.7 | . | .
C[C@@H]1CCCCO[C@H](CN(C)C(=O)Cc2ccccc2)[C@H](C)CN([C@H](C)CO)C(=O)c2cc(NC(=O)Nc3ccc(F)cc3)ccc2O1 | . | . | -0.9 | . | . | . | .
Cc1ccc2nc(-c3ccc(C#N)cc3)c(Cc3cccc(Cl)c3)n2c1 | . | -4.0 | 1.1 | 40.9* | . | 35.2* | 34.7*
Cn1c(=N)c(S(=O)(=O)c2ccccc2)cc2c(=O)n3ccccc3nc21 | . | -3.4 | -1.5 | 60.3* | -1.1 | 71.2* | 53.6*
COC(=O)c1c(C#N)c(N)nc2c1CCC2 | 14.0 | -1.3 | -0.3 | 130.1* | 1.4 | . | .
COc1ccc(C(=O)N=c2c(C#N)cc3c(=O)n4cccc(C)c4nc3n2Cc2ccco2)cc1 | 5.2 | . | . | . | . | . | .
CCOC(=O)C1CCN(C(=O)Cn2cnc3sc(C)c(S(=O)(=O)N4CCC(C)CC4)c3c2=O)CC1 | 15.2 | 0.6 | -1.0 | 77.8* | -1.8 | 185.7* | 142.8*
COc1ccc(CNCc2ccc(OC)c3ccccc23)cc1 | 2.9 | 1.6 | 0.3 | 56.9* | -2.1 | 11.4 | -5.2 | GDH-TPI DR=>10
O=C(C1CCC1)N1C[C@H]2[C@@H](c3ccccc31)[C@@H](CO)N2C(=O)Cc1ccccn1 | . | . | 3.6 | . | . | . | .
N=c1c(S(=O)(=O)c2ccc(F)cc2)cc2c(=O)n3ccccc3nc2n1CC1CCCO1 (stereo not drawn) | 1.6 | 0.6 | -4.4 | 83.6* | 6.6 | 96.9* | 79.4*
Fc1cccc2sc(Nc3nnc(-c4ccccc4)o3)nc12 | -5.9 | -3.2 | -0.4 | 63.8* | 44.6* | + | +
CCn1c2ccc(C)cc2c2nnc(SCCN3CCOCC3)nc21 | 13.1 | -1.0 | . | -2.9 | 26.8 | . | .
O=C1C=C(c2ccc(C(=O)O)cc2)CC(c2ccc3c(c2)OCO3)C1 (stereo not drawn) | 4.3 | . | . | . | . | . | .
C=CCNC(=O)c1ccc2nc(-c3ccccc3)c(-c3ccccc3)nc2c1 | 9.7 | -4.8 | 0.1 | 31.9* | 10.1 | + | 175.0*
COc1ccc(NC(=O)C2CC2)cc1OC1CCCC1 | 18.2 | -0.2 | -0.8 | 73.5* | 4.3 | 68.1* | 53.9*
CC(C)NC(=O)N(C)C[C@H]1Oc2c(NC(=O)C3CCOCC3)cccc2C(=O)N([C@H](C)CO)C[C@H]1C | . | . | -0.5 | . | . | . | .
COc1cccc(S(=O)(=O)N2CCCCN3[C@H](C2)[C@@H](c2ccc(C#CC4CC4)cc2)[C@@H]3CO)c1 | . | . | 0.1 | . | . | . | .
COc1ccc2cc(C(=O)NCc3ccccc3)c(=Nc3ccc(C(=O)O)cc3)oc2c1 | 5.6 | -4.8 | . | 19.4 | -7.0 | . | .
Cc1csc2ncc(C(=O)NCCc3ccccc3)c(=O)n12 | 14.7 | -2.8 | 0.9 | 51.7* | 29.1 | 122.1* | 103.7*
O=C(CN1CCN(Cc2ccc(Cl)cc2)CC1)NN=Cc1cccc(F)c1 | 0.4 | . | . | . | . | . | .

Assay outcomes as filed in PubChem BioAssay.
